Measurements published in PubChem BioAssay (NCATS).
Results filed as inconclusive are left out. Active and inactive are the calls of the source. Unless noted, calls come from the whole dose curve; as a rule, active = well fitted cell-killing curve with a large enough effect; inconclusive = small, poorly fitted or top-dose-only effect, or effect the other way; inactive = no such curve, though single readings can be large or run the other way.

Legend:
[1] = Quantitative High-Throughput drug screen in 47 multiple myeloma cell lines against the NCATS MIPE library collection: KMS28PE_JCRB cell viability assay (AID 1918983); note: nearly all actives have a fitted effect of over 35% in size; note: potency is the fitted concentration of half-maximal effect
How it was run: (§1)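 qHTS format: cells plated (500/well), pin-dosed with MIPE 4.0 compounds, kept 48 h at 37 °C. Readout was CellTiter-Glo luminescence, median RLU.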

[2] = Quantitative High-Throughput drug screen in 47 multiple myeloma cell lines against the NCATS MIPE library collection: L363_DSMZ cell viability assay (AID 1918984); note: nearly all actives have a fitted effect of over 40% in size; note: potency is the fitted concentration of half-maximal effect
How it was run: as §1

[3] = Quantitative High-Throughput drug screen in 47 multiple myeloma cell lines against the NCATS MIPE library collection: OCIMY5_PLB cell viability assay (AID 1918988); note: nearly all actives have a fitted effect of over 65% in size; note: potency is the fitted concentration of half-maximal effect
How it was run: as §1

[4] = Quantitative High-Throughput drug screen in 47 multiple myeloma cell lines against the NCATS MIPE library collection: SKMM1_PLB cell viability assay (AID 1919863); details: SKMM1 myeloma viability, CellTiter-Glo ATP, 48 h; viability: stronger effect = lower value; note: nearly all actives have a fitted effect of over 35% in size; note: potency is the fitted concentration of half-maximal effect
How it was run: as §1

[5] = Quantitative High-Throughput drug screen in 47 multiple myeloma cell lines against the NCATS MIPE library collection: XG6_PLB cell viability assay (AID 1919865); note: nearly all actives have a fitted effect of over 40% in size; note: potency is the fitted concentration of half-maximal effect
How it was run: as §1

[6] = Quantitative High-Throughput drug screen in 47 multiple myeloma cell lines against the NCATS MIPE library collection: XG1_PLB cell viability assay (AID 1919866); note: nearly all actives have a fitted effect of over 35% in size; note: potency is the fitted concentration of half-maximal effect
How it was run: as §1

[7] = Quantitative High-Throughput drug screen in 47 multiple myeloma cell lines against the NCATS MIPE library collection: PE2_PLB cell viability assay (AID 1919869); note: nearly all actives have a fitted effect of over 35% in size; note: potency is the fitted concentration of half-maximal effect
How it was run: as §1

[8] = Quantitative High-Throughput drug screen in 47 multiple myeloma cell lines against the NCATS MIPE library collection: PCM6_Riken cell viability assay (AID 1919870); note: nearly all actives have a fitted effect of over 30% in size; note: potency is the fitted concentration of half-maximal effect
How it was run: as §1

[9] = Quantitative High-Throughput drug screen in 47 multiple myeloma cell lines against the NCATS MIPE library collection: RPMI8226_ATCC cell viability assay (AID 1919871); note: nearly all actives have a fitted effect of over 30% in size; note: potency is the fitted concentration of half-maximal effect
How it was run: as §1

[10] = Quantitative High-Throughput drug screen in 47 multiple myeloma cell lines against the NCATS MIPE library collection: OPM2_DSMZ cell viability assay (AID 1919872); note: nearly all actives have a fitted effect of over 30% in size; note: potency is the fitted concentration of half-maximal effect
How it was run: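 Approved and investigational drugs from MIPE 4.0 were added by pin tool to 500 cells per well. After 48 hours at 37C, ATP-based CellTiter-Glo luminescence indicated remaining viability.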

[11] = Quantitative High-Throughput drug screen in 47 multiple myeloma cell lines against the NCATS MIPE library collection: KMS11_JCRBsus cell viability assay (AID 1919873); note: nearly all actives have a fitted effect of over 50% in size; note: potency is the fitted concentration of half-maximal effect
How it was run: as §1

[12] = qHTS drug screen for cell cycle checkpoint inhibitors in PARPi-resistant BRCA-mutant ovarian cancer cell lines. (AID 1963452; calls by dose curve); details: PEO1/OlaR viability, CellTiter-Glo luminescence, 96 h, stronger effect = lower value
How it was run: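 PEO1, PEO4 and PEO1/OlaR ovarian cancer cells, 600 per well, exposed 96 h at 37C to a dilution series. Viability read by CellTiter-Glo luminescence, normalized to DMSO and empty wells; activity summarized as Z-AUC.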

[13] = Quantitative High-Throughput drug screen in 47 multiple myeloma cell lines against the NCATS MIPE library collection: KMS34_JCRB cell viability assay (AID 1918985); note: nearly all actives have a fitted effect of over 40% in size; note: potency is the fitted concentration of half-maximal effect
How it was run: as §1

[14] = Quantitative High-Throughput drug screen in 47 multiple myeloma cell lines against the NCATS MIPE library collection: OCIMY7_PLB cell viability assay (AID 1918987); note: potency is the fitted concentration of half-maximal effect; nearly all actives have a fitted effect of over 65% in size
How it was run: as §1

[15] = Quantitative High-Throughput drug screen in 47 multiple myeloma cell lines against the NCATS MIPE library collection: OPM1_PLB cell viability assay (AID 1918989); note: nearly all actives have a fitted effect of over 40% in size; note: potency is the fitted concentration of half-maximal effect
How it was run: as §1

[16] = Quantitative High-Throughput drug screen in 47 multiple myeloma cell lines against the NCATS MIPE library collection: U266_ATCC cell viability assay (AID 1919864); note: nearly all actives have a fitted effect of over 35% in size; note: potency is the fitted concentration of half-maximal effect;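 for viability (% of DMSO control): 0% = media-only wells without cells and 100% = DMSO-only wells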
How it was run: as §1

[17] = Quantitative High-Throughput drug screen in 47 multiple myeloma cell lines against the NCATS MIPE library collection: VP6_DJ cell viability assay (AID 1919867)
How it was run: as §1

[18] = Quantitative High-Throughput drug screen in 47 multiple myeloma cell lines against the NCATS MIPE library collection: UTMC2_PLB cell viability assay (AID 1919868); details: CellTiter-Glo ATP luminescence, 48 h; viability (% of DMSO control): at 45.8 µM (top of the series) unless noted; note: nearly all actives have a fitted effect of over 55% in size; note: potency is the fitted concentration of half-maximal effect;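 for viability (% of DMSO control): 100% = DMSO-only wells and 0% = media-only wells without cells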
How it was run: as §1

[19] = Quantitative High-Throughput drug screen in 47 multiple myeloma cell lines against the NCATS MIPE library collection: KMS28BM_JCRB cell viability assay (AID 1919874)
How it was run: as §1

[20] = qHTS for identification of novel therapeutic agents for treatment of microphthalmiaassociated transcription factor (MiT) renal cell carcinoma (RCC) (AID 1963991); details: CellTiter-Glo, 48 h, stronger effect = lower value;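 note: curves scaled with 100% = DMSO viability and 0% = empty wells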
How it was run: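 UOK109/UOK124/UOK145 (TFE3 fusions, three partners); 500 cells/well; MIPE v4.0, 1912 cpds, 11 conc.; 48 h, 37 C; CellTiter-Glo, 15 min RT; lum. Norm.: DMSO 100%, empty 0%.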

[21] = measured here: PEO1 parental Z-AUC
[22] = TFE3-RCC UOK109 viability, measured here: UOK109 Z-AUC
[23] = TFE3-RCC viability, measured here: UOK124 Z-AUC
[24] = TFE3-RCC viability, measured here: UOK145 Z-AUC

CCCCCCCCCC(=O)N[C@@H](Cc1c[nH]c2ccccc12)C(=O)N[C@H](CC(N)=O)C(=O)N[C@@H](CC(=O)O)C(=O)N[C@@H]1C(=O)NCC(=O)N[C@@H](CCCN)C(=O)N[C@@H](CC(=O)O)C(=O)N[C@H](C)C(=O)N[C@@H](CC(=O)O)C(=O)NCC(=O)N[C@H](CO)C(=O)N[C@@H]([C@@H](C)CC(=O)O)C(=O)N[C@@H](CC(=O)c2ccccc2N)C(=O)O[C@@H]1C
inactive: Potency [1] | Potency [2] | Potency [3] | viability [4] 145% | Potency [5] | Potency [6] | Potency [7] | Potency [8] | Potency [9] | Potency [10] | Potency [11] | Z-AUC [12] -0.7
-0.476: Z-AUC [12, 21]
-0.85: Z-AUC ([12]; measured here: PEO4 Z-AUC)

CC1=C(CO)C(=O)O[C@@H]([C@@H](C)[C@H]2CC[C@H]3[C@@H]4C[C@H]5O[C@]56[C@@H](O)C=CC(=O)[C@]6(C)[C@@H]4CC[C@]23C)C1
active: Potency [1] 0.264 µM | Potency [13] 0.118 µM | Potency [14] 0.105 µM | Potency [3] 0.132 µM | Potency [15] 0.132 µM | Potency [4] 0.296 µM | Potency [16] 0.264 µM | Potency [5] 0.469 µM | Potency [6] 0.209 µM | Potency [17] 0.166 µM | Potency [18] 0.296 µM | Potency [7] 0.166 µM | Potency [8] 0.166 µM | Potency [9] 0.187 µM | Potency [10] 0.296 µM | Potency [11] 0.0935 µM | Potency [19] 0.132 µM

O=C(NCCS(=O)(=O)c1ccc(C(F)(F)F)cn1)c1ccc(Cl)cc1
0.479: Z-AUC ([12]; measured here: PEO4 Z-AUC)
-0.45: z-score [20, 22]
0.415: Z-AUC [12, 21]
inactive: Potency [1] | Potency [2] | Potency [13] | viability [4] 128% | Potency [16] | Potency [6] | Potency [18] | Potency [7] | Potency [10] | Z-AUC [12] 0.591
0.45: z-score [20, 24]
0.348: z-score [20, 23]

Cc1c(C)n(Cc2ccc(-c3ccccc3C(=O)O)cc2)c2ccc(C(=O)N[C@@H](C)c3ccc([N+](=O)[O-])cc3)cc12
0.774: Z-AUC [12, 21]
0.226: Z-AUC ([12]; measured here: PEO4 Z-AUC)
inactive: Potency [1] | viability [4] 123% | Potency [9] | Potency [10] | Z-AUC [12] 0.131
active: Potency [2] 0.0935 µM | Potency [7] 11.8 µM | Potency [11] 18.7 µM

C=CC(=O)Nc1cc2c(Nc3ccc(F)c(Cl)c3)ncnc2cc1OCCCN1CCOCC1
-1.15: Z-AUC ([12]; measured here: PEO4 Z-AUC)
inactive: Z-AUC [12] -0.343
active: Potency [1] 18.7 µM | Potency [13] 14.8 µM | Potency [14] 0.296 µM | Potency [3] 5.9 µM | Potency [15] 2.96 µM | Potency [4] 16.6 µM | Potency [16] 18.7 µM | Potency [5] 1.66 µM | Potency [6] 2.64 µM | Potency [17] 1.18 µM | Potency [18] 4.69 µM | Potency [7] 1.87 µM | Potency [8] 1.48 µM | Potency [9] 20.9 µM | Potency [10] 20.9 µM
-0.823: Z-AUC [12, 21]

Cc1cc(Nc2ncnc3ccc(-c4ccc(CNCCS(C)(=O)=O)o4)cc23)ccc1Oc1ccn2ncnc2c1
0.912: Z-AUC [12, 21]
0.782: Z-AUC ([12]; measured here: PEO4 Z-AUC)
inactive: Z-AUC [12] 0.841
active: Potency [1] 23.5 µM | Potency [2] 0.372 µM | Potency [14] 9.35 µM | Potency [3] 16.6 µM | Potency [15] 5.9 µM | Potency [4] 26.4 µM | Potency [16] 18.7 µM | Potency [5] 1.66 µM | Potency [6] 6.62 µM | Potency [17] 1.48 µM | Potency [18] 6.62 µM | Potency [7] 3.32 µM | Potency [9] 26.4 µM | Potency [10] 20.9 µM | Potency [11] 5.9 µM | Potency [19] 16.6 µM

CCCNC(=O)Nc1ccc(Oc2ncnc3cc(OC)c(OC)cc23)cc1Cl
active: Potency [9] 0.935 µM
0.0793: z-score [20, 22]
inactive: Potency [1] | Potency [2] | Potency [13] | Potency [15] | Potency [5] | Potency [6] | Potency [18] | Potency [7] | Potency [8] | Potency [10] | Z-AUC [12] -0.498
-0.496: z-score [20, 24]
-1.33: z-score [20, 23]
-0.00236: Z-AUC [12, 21]
-0.53: Z-AUC ([12]; measured here: PEO4 Z-AUC)

COc1cc(C)c(Sc2cnc(NC(=O)c3ccc(CNC(C)C(C)C)cc3)s2)cc1C(=O)N1CCN(C(C)=O)CC1 (stereo not given)
-0.662: Z-AUC [12, 21]
-0.689: Z-AUC ([12]; measured here: PEO4 Z-AUC)
active: Potency [1] 14.8 µM | Potency [2] 9.35 µM | Potency [14] 10.5 µM | Potency [3] 5.26 µM | Potency [15] 18.7 µM | Potency [4] 18.7 µM | Potency [16] 23.5 µM | Potency [5] 16.6 µM | Potency [6] 18.7 µM | Potency [17] 7.43 µM | Potency [18] 4.18 µM | Potency [7] 13.2 µM | Potency [8] 23.5 µM | Potency [9] 14.8 µM | Potency [10] 20.9 µM | Potency [11] 8.33 µM | Potency [19] 13.2 µM
inactive: Z-AUC [12] -0.385

Cc1cc(Nc2cc(N3CCN(C)CC3)nc(Sc3ccc(NC(=O)C4CC4)cc3)n2)n[nH]1
active: Potency [1] 11.8 µM | Potency [13] 14.8 µM | Potency [14] 0.296 µM | Potency [3] 5.26 µM | Potency [15] 5.9 µM | Potency [4] 16.6 µM | Potency [16] 16.6 µM | Potency [5] 13.2 µM | Potency [6] 4.18 µM | Potency [17] 18.7 µM | Potency [18] 0.001 µM | Potency [7] 14.8 µM | Potency [8] 23.5 µM | Potency [9] 13.2 µM | Potency [10] 20.9 µM | Potency [11] 2.35 µM | Potency [19] 6.62 µM
-0.131: Z-AUC [12, 21]
inactive: Z-AUC [12] 0.654
-0.437: Z-AUC ([12]; measured here: PEO4 Z-AUC)
